A number with no mark means an inactive call. Results filed as inconclusive are left out. Entries that show only a call come without a potency. Active and inactive are the calls of the source. Unless noted, the call rests on the fitted dose curve; in most records, active means well fitted curve in the direction sought with a large enough effect in the repeat runs; inconclusive means weak or mixed curves; inactive means no such curve, though single readings can be large; an effect the other way counts as inactive or inconclusive.
Assays:
[1] = qHTS assay to identify small molecule agonists of the estrogen receptor alpha (ER-alpha) signaling pathway in the presence of an antagonist - cell viability counter screen (AID 1259386);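 further: series mostly up to about 92 µM; cells exposed to compounds for 22 h at 37 °C before the viability read; nearly all actives have a fitted effect of over 30% in size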
Method in brief: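 Fluorescent CellTiter-Fluor viability signal from VM7Luc4E2 cells, with the reagent added during the final hour of a 22hr compound exposure at 37C in the presence of 10.0nM ICI-182,780.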

[2] = target: Progesterone receptor (Homo sapiens) (UniProt P06401); experiment: qHTS assay to identify small molecule agonists of the progesterone receptor (PR) signaling pathway (AID 1346784; calls by dose curve; further: nearly all actives have a fitted effect of over 30% in size; further: potency means the concentration at half of the fitted maximal effect)
Method in brief: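 Agonist qHTS: compounds pinned onto 3,000 PR-UAS-bla HEK 293T cells per well in charcoal-stripped serum medium, 16hr at 37C, then beta-lactamase activity measured by LiveBLAzer FRET fluorescence after 2 hours at room temperature.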

[3] = target: Progesterone receptor (Homo sapiens) (UniProt P06401); experiment: qHTS assay to identify small molecule antagonists of the progesterone receptor (PR) signaling pathway (AID 1346795; active means well fitted inhibition curve with a large enough effect in the signal ratio in the repeat runs, not every such curve was filed as active; the % refers to the signal ratio; further: potency means the concentration at half of the fitted maximal effect)
Method in brief: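 Antagonist mode with agonist R5020 at 1 nM final and 16 hr incubation at 37C. Reporter was beta-lactamase driven by UAS in HEK293T (PR-UAS-bla), 2% charcoal-stripped serum; signal from LiveBLAzer FRET substrate, 2 hr at room temperature.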

[4] = qHTS assay to identify small molecule antagonists of the progesterone receptor (PR) signaling pathway - cell viability counter screen (AID 1346798); further: series mostly up to about 92 µM; nearly all actives have a fitted effect of over 50% in size
Method in brief: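 Cytotoxicity read as CellTiter-Glo luminescence (30 min, room temperature) in the same wells as the beta-lactamase readout. HEK293T PR-UAS-bla cells in charcoal-stripped 2% FBS received compound and R5020, then 16 h at 37C, 5% CO2.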

[5] = qHTS assay to identify small molecule agonists of the progesterone receptor (PR) signaling pathway - cell viability counter screen (AID 1346799; calls by dose curve; further: nearly all actives have a fitted effect of over 45% in size)
Method in brief: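 Cytotoxicity measured by CellTiter-Glo luminescence (30 min, RT) in the same wells as the PR beta-lactamase agonist read. Those HEK293T cells had 16 h compound treatment at 37 C in 2% charcoal-stripped FBS medium.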

[6] = qHTS assay to identify small molecule antagonists of the TGF-beta/Smad signaling pathway - cell viability counter screen (AID 1346824); further: nearly all actives have a fitted effect of over 50% in size
Method in brief: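 Cytotoxicity counter-screen run in the same wells as the beta-lactamase Smad reporter read: CellTiter-Glo luminescence after 30 min at room temperature. HEK 293T SBE-bla cells had 5 hr compound exposure at 37 C with TGF-beta1 (0.25 ng/mL stock).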

[7] = qHTS assay to identify small molecule agonists of the TGF-beta/Smad signaling pathway - cell viability counter screen (AID 1346829); further: top concentration of the series differs between compounds; nearly all actives have a fitted effect of over 45% in size
Method in brief: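 Here the cytotoxicity of library compounds is measured in SBE-bla HEK 293T cells treated for 5 hr, using CellTiter-Glo added to wells already read for the beta-lactamase reporter.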

[8] = qHTS assay to identify small molecule agonists of the TGF-beta/Smad signaling pathway (AID 1346859; active means well fitted activation curve with a large enough effect in the signal ratio in the repeat runs, not every such curve was filed as active; the % refers to the signal ratio; further: series mostly up to about 77 µM)
Method in brief: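 Fluorescence (ex 405 nm; em 460 and 530 nm) was read 2 h after LiveBLAzer FRET substrate at RT. The preceding compound treatment of overnight-plated SBE-bla HEK293T cells lasted 5 h at 37 C.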

[9] = target: Thyrotropin-releasing hormone receptor (Homo sapiens) (UniProt P34981); experiment: qHTS assay to identify small molecule antagonists of the thyrotropin-releasing hormone receptor (TRHR) signaling pathway (AID 1346877; active means well fitted inhibition curve with a large enough effect in the repeat runs, not every such curve was filed as active; further: series mostly up to about 51 µM)
Method in brief: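 In this cell-based calcium flux format, HEK293 cells expressing TRHR received test compound for 5 min before the agonist TRH (1 nM final). Dye loading lasted 2 h at 37 °C.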

[10] = target: Thyrotropin-releasing hormone receptor (Homo sapiens) (UniProt P34981); experiment: qHTS assay to identify small molecule agonists of the thyrotropin-releasing hormone receptor (TRHR) signaling pathway (AID 1346891; calls by dose curve; further: series mostly up to about 58 µM)
Method in brief: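 Agonist-mode intracellular calcium readout: kinetic fluorescence over 3 min at 1 s intervals after compound addition to TRHR-HEK293 cells (18 h seeded, 2 h dye-loaded at 37 C). Fifteen concentrations, triplicates.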

Sequence of Thyrotropin-releasing hormone receptor (Homo sapiens) (P34981 whole entry, looked up): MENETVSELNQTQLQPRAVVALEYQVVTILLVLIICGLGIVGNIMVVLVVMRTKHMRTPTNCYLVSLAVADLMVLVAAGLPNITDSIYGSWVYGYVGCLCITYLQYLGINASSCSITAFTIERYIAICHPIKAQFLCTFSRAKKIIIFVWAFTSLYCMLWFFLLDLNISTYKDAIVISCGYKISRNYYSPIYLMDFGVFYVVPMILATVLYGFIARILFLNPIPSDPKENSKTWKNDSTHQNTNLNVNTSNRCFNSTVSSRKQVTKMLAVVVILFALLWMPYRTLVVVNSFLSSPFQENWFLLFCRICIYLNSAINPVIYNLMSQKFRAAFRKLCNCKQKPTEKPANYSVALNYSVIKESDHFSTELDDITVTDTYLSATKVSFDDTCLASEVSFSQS
Sequence of Progesterone receptor (Homo sapiens) (P06401 whole entry, looked up): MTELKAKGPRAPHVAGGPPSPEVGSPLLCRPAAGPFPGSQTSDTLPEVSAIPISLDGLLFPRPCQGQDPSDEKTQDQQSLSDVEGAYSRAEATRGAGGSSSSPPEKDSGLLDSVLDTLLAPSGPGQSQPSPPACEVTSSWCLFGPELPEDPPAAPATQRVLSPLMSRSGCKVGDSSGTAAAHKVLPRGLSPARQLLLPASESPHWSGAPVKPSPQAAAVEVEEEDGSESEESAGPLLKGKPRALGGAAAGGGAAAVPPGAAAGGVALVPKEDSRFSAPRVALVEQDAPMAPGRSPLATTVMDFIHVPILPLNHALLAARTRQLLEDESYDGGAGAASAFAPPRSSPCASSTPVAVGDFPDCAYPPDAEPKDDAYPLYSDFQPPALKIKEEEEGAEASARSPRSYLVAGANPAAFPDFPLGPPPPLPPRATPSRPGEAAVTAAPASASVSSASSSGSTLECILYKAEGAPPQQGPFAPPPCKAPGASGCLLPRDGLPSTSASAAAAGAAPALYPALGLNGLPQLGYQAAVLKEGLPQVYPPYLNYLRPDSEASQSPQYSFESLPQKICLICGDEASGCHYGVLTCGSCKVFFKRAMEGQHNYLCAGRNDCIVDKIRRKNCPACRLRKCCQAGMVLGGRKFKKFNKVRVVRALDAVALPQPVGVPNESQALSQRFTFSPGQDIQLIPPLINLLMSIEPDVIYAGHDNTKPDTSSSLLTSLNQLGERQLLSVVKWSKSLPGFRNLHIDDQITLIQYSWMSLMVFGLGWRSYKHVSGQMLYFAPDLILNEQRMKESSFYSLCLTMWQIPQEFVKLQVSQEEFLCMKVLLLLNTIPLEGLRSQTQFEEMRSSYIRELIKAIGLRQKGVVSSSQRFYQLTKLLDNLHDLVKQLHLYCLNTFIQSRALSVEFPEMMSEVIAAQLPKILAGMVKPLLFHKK

Row | Structure (SMILES) | Potency [1] | Potency [2] | Potency [3] | Potency [4] | Potency [5] | outcome [6] | outcome [7] | outcome [8] | outcome [9] | outcome [10] | activity change, negative = cytotoxicity [1] | activity change, negative = inhibition [3] | activity change, negative = cytotoxicity [4] | activity change, negative = cytotoxicity [5] | viability change, negative = cytotoxic [6] | activity change, negative = cytotoxicity [7] | activation [8] | activity, negative = inhibition [9] | activation [10]
1 | CCN(C)C(=O)Oc1cccc([C@H](C)N(C)C)c1 | inactive | inactive | inactive | inactive | inactive | inactive | inactive | inactive | inactive | inactive | – | – | – | – | – | – | – | – | –
2 | COc1cc2c(cc1OC)C(=O)CC2 | inactive | inactive | inactive | inactive | inactive | inactive | inactive | inactive | inactive | inactive | – | – | – | – | – | – | – | – | –
3 | CCNC(=O)C1CC(C)CCC1C(C)C (stereo not given) | inactive | inactive | inactive | inactive | inactive | inactive | inactive | inactive | inactive | inactive | – | – | – | – | – | – | – | – | –
4 | CCCCCCOC(=O)CC | inactive | inactive | inactive | inactive | inactive | inactive | inactive | inactive | inactive | inactive | – | – | – | – | – | – | – | – | –
5 | CCOc1cc(NC(C)=O)ccc1C(=O)OC | inactive | inactive | inactive | inactive | inactive | inactive | inactive | inactive | inactive | inactive | – | – | – | – | – | – | – | – | –
6 | CC(C)CC(=O)O | inactive | inactive | inactive | inactive | inactive | inactive | inactive | inactive | inactive | inactive | – | – | – | – | – | – | – | – | –
7 | COCCOCCOCCOCCO | inactive | inactive | inactive | inactive | inactive | inactive | inactive | inactive | inactive | inactive | – | – | – | – | – | – | – | – | –
8 | ClCCCl | inactive | inactive | inactive | inactive | inactive | inactive | inactive | inactive | inactive | inactive | – | – | – | – | – | – | – | – | –
9 | CC(=O)NCCCCCC(=O)O | inactive | inactive | inactive | inactive | inactive | inactive | inactive | inactive | inactive | inactive | – | – | – | – | – | – | – | – | –
10 | CCCCN | inactive | inactive | inactive | inactive | inactive | inactive | inactive | inactive | inactive | inactive | – | – | – | – | – | – | – | – | –
11 | O=C(O)C(=O)Cc1ccccc1 | inactive | inactive | inactive | inactive | inactive | inactive | inactive | inactive | inactive | inactive | – | – | – | – | – | – | – | – | –
12 | CCO[Si](CCCS)(OCC)OCC | inactive | inactive | inactive | inactive | inactive | inactive | inactive | inactive | inactive | inactive | – | – | – | – | – | – | – | – | –
13 | OCCC(F)(F)C(F)(F)C(F)(F)C(F)(F)C(F)(F)C(F)(F)C(F)(F)C(F)(F)F | inactive | inactive | inactive | inactive | inactive | inactive | inactive | inactive | inactive | inactive | – | – | – | – | – | – | – | – | –
14 | O=C1c2ccccc2C(=O)c2cc(S(=O)(=O)O)ccc21 | inactive | inactive | inactive | inactive | inactive | inactive | inactive | inactive | inactive | inactive | – | – | – | – | – | – | – | – | –
15 | Cc1c(I)c(=O)n(-c2ccccc2)n1C | inactive | inactive | inactive | inactive | inactive | inactive | inactive | inactive | inactive | inactive | – | – | – | – | – | – | – | – | –
16 | O=C(O)Cc1ccc(Cl)cc1Cl | inactive | inactive | inactive | inactive | inactive | inactive | inactive | inactive | inactive | inactive | – | – | – | – | – | – | – | – | –
17 | CCCCCCCCSCC | inactive | inactive | inactive | inactive | inactive | inactive | inactive | inactive | inactive | inactive | – | – | – | – | – | – | – | – | –
18 | CCCCCCCC/C=C\CCCCCCCC(=O)OCCCC | – | 1.24 µM (active) | – | – | – | – | – | – | – | – | -4.95% [at 19 µM] | -2.42% [at 18.9 µM] | 0.852% [at 18.9 µM] | 0% [at 19 µM] | 2.1% [at 15.8 µM] | 0.118% [at 15.8 µM] | -1.96% [at 15.8 µM] | 8.97% [at 10.5 µM] | 0.159% [at 11.8 µM]
19 | CCCCOC(=O)c1ccccc1 | inactive | inactive | inactive | inactive | inactive | inactive | inactive | inactive | inactive | inactive | – | – | – | – | – | – | – | – | –
20 | C[C@H](N)[C@H](O)c1cccc(O)c1 | inactive | inactive | inactive | inactive | inactive | inactive | inactive | inactive | inactive | inactive | – | – | – | – | – | – | – | – | –
21 | CC(=O)N[C@@H](CCC(=O)O)C(=O)O | inactive | inactive | inactive | inactive | inactive | inactive | inactive | inactive | inactive | inactive | – | – | – | – | – | – | – | – | –
22 | Cc1ccc2c(c1)OCC(=O)CO2 | inactive | inactive | inactive | inactive | inactive | inactive | inactive | inactive | inactive | inactive | – | – | – | – | – | – | – | – | –
23 | CC(=O)c1ccc2c(c1)Cc1ccccc1-2 | inactive | inactive | 12.2 µM (active) | inactive | inactive | inactive | inactive | inactive | inactive | inactive | – | – | – | – | – | – | – | – | –
24 | CCN1CCc2nc(N)oc2CC1 | inactive | inactive | inactive | inactive | inactive | inactive | inactive | inactive | inactive | inactive | – | – | – | – | – | – | – | – | –
